Records with an inconclusive call do not appear. Activity calls are given as the source filed them. Calls follow the shape of the dose curve; as a rule, active = well fitted curve in the direction sought with a large enough effect; inconclusive = small, poorly fitted or top-dose-only effect, or another doubt; inactive = no such curve, though single readings can be large; an effect the other way counts as inactive or inconclusive.
What was measured:
[1] = HEK-293 Cancer Cell Toxicity qHTS against the NCATS CANVASS Library (AID 1347355); also: series mostly up to about 46 µM; nearly all actives have a fitted effect of over 65% in size
Summary of the method: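 qHTS cytotoxicity: compounds tested in 11 concentrations on 1000 seeded cells per well over 72 h; bortezomib served as control; signal from CellTiter-Glo luminescence.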

[2] = HPAF-II 24hr Apoptosis Induction qHTS against the NCATS CANVASS Library (AID 1347356)
Summary of the method: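 Apoptosis induction in HPAF-II pancreatic cancer cells is measured as caspase-3/7 luminescence after a 24-hour exposure to compounds.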

[3] = HEK293 18hr Apoptosis Induction qHTS against the NCATS CANVASS Library (AID 1347357)
Summary of the method: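 Luminescent caspase-3/7 signal is measured in HEK293 cells exposed for 18 hours to an 11-point concentration series; doxorubicin serves as the plate control.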

[4] = HPAF-II 12hr Apoptosis Induction qHTS against the NCATS CANVASS Library (AID 1347358)
Summary of the method: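 Apoptosis in HPAF-II pancreatic cancer cells is scored as caspase 3/7 luminescence following a 12-hour exposure to an 11-point compound series.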

[5] = HEK293 24hr Apoptosis Induction qHTS against the NCATS CANVASS Library (AID 1347359)
Summary of the method: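 Caspase-3/7 activation measured as luminescence from the DEVD-based Caspase-Glo reagent, 15 min at room temperature, following 24-hour compound treatment of HEK293 cells.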

[6] = HPAF-II 18hr Apoptosis Induction qHTS against the NCATS CANVASS Library (AID 1347360)
Summary of the method: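 Apoptosis was scored as caspase-3/7 activity in HPAF-II pancreatic cancer cells treated 18 hours with an 11-point concentration series.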

[7] = HEK293 12hr Apoptosis Induction qHTS against the NCATS CANVASS Library (AID 1347361)
Summary of the method: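 Apoptosis in HEK293 was scored as caspase-3/7 luminescence following 12 h treatment with a compound concentration series in qHTS format.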

[8] = tested on: NAD(P)H diaphorase (Clostridium kluyveri); experiment: Diaphorse counterscreen qHTS: Assay Interference Panel against the NCATS CANVASS Library (AID 1347362)
Text: Natural products and their derivatives continue to be wellsprings of nascent therapeutic potential. However, many laboratories have limited resources for biological evaluation, leaving their previously isolated or synthesized compounds largely or completely untested. To address this issue, the Canvass library of natural products was assembled (https://tripod.nih.gov/canvass), in collaboration with academic and industry researchers, for quantitative high-throughput screening (qHTS) across a diverse set of cell-based and biochemical assays. The pure (>85% purity by liquid chromatography/mass spectrometry [LC/MS]) Canvass library of 346 natural products were submitted by 45 academic laboratories and companies around the world. […] The library was formatted into 1536-well plates and evaluated in 50 qHTS (in an 11-pnt concentration series) bioassays with broad scope of disease-relevant mechanisms. The resulting data set from 50 different assays was then systematically analyzed to identify overall trends and specific natural products with interesting biological activities. […]
Assay Interference counterscreen protocol 1. […] Fluorescence signal was acquired via the ViewLux plate reader (PerkinElmer) using an excitation filter 525/20, emission filter 598/25; 1000 light energy, 2 second exposure, 2x binning settings.

[9] = target: Luciferin 4-monooxygenase (Photinus pyralis) (UniProt P08659); experiment: Firefly luciferase counterscreen qHTS: Assay Interference Panel against the NCATS CANVASS Library (AID 1347363); also: series mostly up to about 57 µM
Sequence of Luciferin 4-monooxygenase (Photinus pyralis) (P08659 whole entry, looked up): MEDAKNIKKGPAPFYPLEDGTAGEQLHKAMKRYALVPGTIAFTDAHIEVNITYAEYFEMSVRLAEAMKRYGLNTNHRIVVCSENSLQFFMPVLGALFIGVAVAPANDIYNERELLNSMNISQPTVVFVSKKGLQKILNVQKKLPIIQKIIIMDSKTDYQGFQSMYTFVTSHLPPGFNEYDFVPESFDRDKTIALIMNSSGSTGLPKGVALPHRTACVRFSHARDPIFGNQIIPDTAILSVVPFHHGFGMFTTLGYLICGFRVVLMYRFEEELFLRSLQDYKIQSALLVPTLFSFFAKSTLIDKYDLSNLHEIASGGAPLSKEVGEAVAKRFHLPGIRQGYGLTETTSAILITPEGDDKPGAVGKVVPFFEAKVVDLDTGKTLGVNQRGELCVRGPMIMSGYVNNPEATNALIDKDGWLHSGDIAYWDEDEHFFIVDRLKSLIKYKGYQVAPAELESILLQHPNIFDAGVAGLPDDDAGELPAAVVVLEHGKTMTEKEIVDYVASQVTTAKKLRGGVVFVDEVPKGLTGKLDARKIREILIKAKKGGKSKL
Summary of the method: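 Luminescence inhibition readout: compounds (11-point qHTS) sat 15 min at room temperature with substrate mix (0.013 mM luciferin and ATP), then firefly luciferase was added and signal read 5 min later.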

[10] = KB-8-5-11 Cancer Cell Toxicity qHTS against the NCATS CANVASS Library (AID 1347364); also: series mostly up to about 46 µM; nearly all actives have a fitted effect of over 75% in size
Summary of the method: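 Natural products were titrated in 11 points onto KB-8-5-11 cells, 500 per well, and cytotoxicity was scored from CellTiter-Glo luminescence after 72 hr culture.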

Measured: outcome

CN(C)CCc1c[nH]c2ccccc12
inactive: [1] | [2] | [3] | [4] | [5] | [6] | [7] | [8] | [9] | [10]
